GC-A act: GC-A (human) enzyme activation. P16066. HEK293 GC-A cells, cGMP TR-FRET, EC30 ANP; 0% at EC30 ANP, 100% saturating ANP. activation, % at 10 µM. hit rate 0.14% among 370,000. AID 1671463; in the data active = activation above about 40%
Bfl-1 A1 inh: inhibitors of the anti-apoptotic protein A1, read as caspase activation | MEF A1-2A-BIM cells, Caspase-Glo 3/7 luminescence, 3 h; percent of clofoctol response, vehicle zero | caspase activation, % (concentration not given with the values) | hit rate 0.066% among 330,000;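 active = over half of replicate activation scores above 10%, or exactly half above 10 with the replicate mean above 10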
Efflux pump inh: antifungal efflux pump inhibition, Nile Red retention. S. cerevisiae Candida pump triplex. inhibition, % at 10 µM. hit rate 0.44% among 330,000;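 active = plate passing quality check with inhibition over a set limit, or well fluorescence over plate mean plus 4 SD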;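 note: Nile Red retained in pooled yeast measured as flow cytometry median fluorescence; 0% = buffer negative control and 100% = Enniatin B positive control; higher means more Nile Red kept so more efflux inhibition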
H9c2 TAG inh: inhibitors of triacylglycerol accumulation. H9c2 cells, Nile Red lipid (TAG) fluorescence; cells loaded with 200 µM oleic acid. inhibition, % at 12.5 µM. hit rate 0.66% among 230,000;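 active = pattern-corrected inhibition of lipid staining of at least 50% with the nuclear-stain viability signal not falling by more than 50%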;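 note: 0% = DMSO wells and 100% = triacsin C control wells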
HSV replic up: increases HSV replication in cells; AID 1956; maximum fold increase; HSV replication augmentation in cells, fold increase; hit rate 0.005% among 220,000; in the data active = maximum fold increase above about 1.5; tested in PC3 cells
GC-B act: GC-B (human) receptor activation; P20594; HEK293-GC-B cells, CNP EC30, cGMP TR-FRET; 0% at EC30 CNP, 100% saturating CNP; activation, % at 10 µM; hit rate 0.11% among 370,000; AID 1920062;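 active = activation at 10 µM reaching about 35% in either raw or pattern-adjusted values, limit read from the data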
Target sequence (P20594 whole entry, looked up): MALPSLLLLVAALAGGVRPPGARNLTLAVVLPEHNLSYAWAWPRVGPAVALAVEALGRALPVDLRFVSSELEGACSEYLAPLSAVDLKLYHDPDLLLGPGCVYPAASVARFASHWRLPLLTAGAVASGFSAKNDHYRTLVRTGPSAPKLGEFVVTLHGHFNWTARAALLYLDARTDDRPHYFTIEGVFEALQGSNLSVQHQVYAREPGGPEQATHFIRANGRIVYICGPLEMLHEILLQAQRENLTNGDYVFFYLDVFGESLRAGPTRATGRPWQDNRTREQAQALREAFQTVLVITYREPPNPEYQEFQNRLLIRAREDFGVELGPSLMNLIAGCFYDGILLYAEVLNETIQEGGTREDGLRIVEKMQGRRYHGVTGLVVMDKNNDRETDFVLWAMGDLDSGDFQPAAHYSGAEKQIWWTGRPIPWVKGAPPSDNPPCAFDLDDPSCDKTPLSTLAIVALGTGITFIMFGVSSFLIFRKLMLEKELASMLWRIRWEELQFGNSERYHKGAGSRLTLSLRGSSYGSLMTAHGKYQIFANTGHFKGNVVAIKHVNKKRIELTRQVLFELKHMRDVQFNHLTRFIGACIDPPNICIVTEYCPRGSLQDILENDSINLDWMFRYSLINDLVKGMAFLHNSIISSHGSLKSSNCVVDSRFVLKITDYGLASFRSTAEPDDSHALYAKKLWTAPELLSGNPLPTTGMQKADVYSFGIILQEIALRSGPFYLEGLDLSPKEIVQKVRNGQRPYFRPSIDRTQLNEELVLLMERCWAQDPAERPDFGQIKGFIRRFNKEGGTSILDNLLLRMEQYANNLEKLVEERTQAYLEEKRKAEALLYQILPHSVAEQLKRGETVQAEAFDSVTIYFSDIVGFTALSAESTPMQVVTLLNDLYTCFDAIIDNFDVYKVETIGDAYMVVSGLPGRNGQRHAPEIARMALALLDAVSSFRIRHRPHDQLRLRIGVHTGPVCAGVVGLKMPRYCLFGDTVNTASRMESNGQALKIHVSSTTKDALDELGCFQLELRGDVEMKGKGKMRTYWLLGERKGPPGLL
* marks the source's active call; other numbers are inactive results; i = inactive; / = no result shown. The list is not random: actives were taken first. Their share in the collection is about 1%.

SMILES	GC-A act	Bfl-1 A1 inh	Efflux pump inh	H9c2 TAG inh	HSV replic up	GC-B act
CC(=O)Nc1ccc(-c2csc(NC(=O)CN3C(=O)NC4(CCCC4)C3=O)n2)cc1	2.1	-0.4	0.0	-11.5	/	-5.0
CC(C)(C)N1Cc2nnn(Cc3ccccc3)c2-c2cc(N3CCCC3)ccc2S1(=O)=O	-9.0	/	/	/	/	-1.8
O=C(N/N=C/c1cccc2cccnc12)c1ccccc1O	11.0	0.3	0.2	65.1*	i	-0.5
COC(=O)Nc1nc(C)c(C(=O)c2ccccc2)s1	0.6	0.0	-0.2	/	i	-4.3
COC(=O)Nc1nc(-c2ccccc2)c(C(=O)c2ccccc2)s1	6.3	0.2	0.1	65.0*	i	-14.1
CN(CCO)c1ccc2c(c1)Oc1ccccc1CN(Cc1cn(Cc3cccc(C(F)(F)F)c3)nn1)S2(=O)=O	-0.3	/	/	/	/	0.4
Cc1cccc(C)c1NC(=O)[C@@H]1CC(=O)O[C@@H]1c1ccccc1	-1.0	/	/	/	/	2.6
COC(=O)[C@@]1(Cc2ccc(F)cc2)[C@H]2c3cc(C(=O)N4CCCC4)n(CCF)c3C[C@H]2CN1C(=O)c1ccccc1	-7.8	/	/	/	/	-11.0
Cc1[nH]c2ccccc2c1C(=O)c1cc(Cc2ccccc2)sc1N	48.3*	/	/	/	/	3.3
Cc1cc(OCc2nnc(SCC(=O)OC3CCCCC3)o2)ccc1Cl	66.2*	-0.2	-0.1	6.8	i	7.1
CC1(C)Cc2c(c(N3CCOCC3)nc3sc4c(NCC5CCCO5)nnnc4c23)CS1 (centres undefined)	38.5	0.1	0.5	10.5	i	48.9*
CCSCc1nnc(SCC(=O)Nc2nccs2)n1CC	1.8	0.5	-0.1	15.5	i	13.6
Cc1ccc([C@@H]2[C@@H]3C(=O)N(c4ccccc4)C(=O)[C@@H]3[C@]3(C)C(=O)N(Cc4ccccn4)CC(=O)N23)o1	4.1	0.5	0.3	4.1	/	1.0
Cc1cccc2c1N(C)C(=O)C2=O	-0.3	0.7	0.0	6.5	i	1.7
c1ccc(N=Nc2ccc3cccccc2-3)cc1	-12.4	-0.3	0.1	96.3*	/	-11.9
CCOC(=O)c1c(/N=C/N(C)C)sc(C)c1C	-2.1	0.6	-0.1	0.0	i	0.5
Cc1ccc(C)c(N(C)C(=O)c2cc3c(=O)[nH]c4ccc(C)cc4c3s2)c1	35.3	1.5	0.0	5.5	i	37.2*
Cc1ccc(OCc2nnc(SCC(=O)Nc3ccccc3-c3ccccc3)n2Cc2ccco2)cc1	-10.6	/	/	/	/	-0.9
O=S1(=O)c2ccc(N3CCC[C@@H]3CO)cc2O[C@@H]2CCN1C2	1.5	/	/	/	/	2.1
COc1ccc(-c2cc3ccccc3oc2=O)cc1NC(=S)NC(=O)c1ccc2c(c1)OCCO2	0.6	25.8*	0.1	/	i	-1.8
COc1ccccc1/C=C/C=N/Nc1cccc(C(=O)O)c1	53.6*	-8.5	0.1	/	/	-1.6
O=C(c1cc(Cl)ccc1F)N1CCCC(c2nc(-c3cccs3)no2)C1 (centres undefined)	0.2	/	/	/	/	-1.0
COc1cc(/C(C)=N/NC(=S)NC(C)C)cc(OC)c1OC	23.8	0.6	1.3	18.7	i	38.8*
Cc1ccc(S(=O)(=O)c2ccc([N+](=O)[O-])o2)cc1	23.7	/	/	76.7*	/	32.4
CN(C)CCOc1ccc(-c2c(-c3ccccc3)sc3ccccc23)cc1	-9.3	0.1	1.2	58.5*	/	-12.4
SMILES	GC-A act	Bfl-1 A1 inh	Efflux pump inh	H9c2 TAG inh	HSV replic up	GC-B act
C#Cc1cccc(Nc2nc(NCCOC)nc3ccsc23)c1	35.2	/	/	-4.7	/	37.4*
O=C1OCCC1Sc1nnc(-c2ccc(Cl)cc2Cl)o1 (centres undefined)	70.2*	-3.1	-0.1	-6.2	i	1.9
C[C@H](O)[C@@H]1CN2CCc3c([nH]c4cccc(-c5ccc6c(c5)OCO6)c34)[C@@H]2C[C@@H]1N(C)C(=O)c1ccco1	4.9	/	/	/	/	-10.0
COC(=O)[C@]12C[C@H](CC(=O)NCc3cccs3)C(=O)N(Cc3ccccc3)C1=C[C@H](COCc1ccccc1)O[C@@H]2C	-2.5	/	/	/	/	4.7
CCN(CC)CCCNc1nc2cc(OC)c(OC)cc2c2nc(-c3cccnc3)nn12	1.8	0.2	-0.1	9.6	i	-5.7
COc1ccc(NC(=O)c2cc(-c3cc(F)ccc3OCC3CCCO3)n[nH]2)c(C)c1 (centres undefined)	59.7*	/	/	16.4	/	79.3*
O=C(C[C@H]1C[C@H](C(=O)N2CCOCC2)[C@@]2(CCC3CCCC3)c3[nH]c4ccc(Cl)cc4c3CCN2C1=O)NCCN1CCOCC1	0.3	/	-0.1	-6.1	/	-1.4
Cc1ccsc1/C=c1\sc2ncnn2c1=O	18.4	0.0	-0.3	/	i	1.1
COc1ccc(Nc2nc(N)c(C(=O)c3ccc(OC)cc3)s2)cc1	-20.8	-0.3	-0.4	/	/	-4.4
CCNC(=S)N/N=C/c1ccc(OCC(=O)Nc2ccc(OC)cc2)c(OC)c1	39.4	0.2	0.1	/	i	55.1*
CC1(C)c2ccccc2-c2nc3ccccc3cc2C1N1CCOCC1 (centres undefined)	-11.1	/	/	0.5	/	-5.4
CCCc1c(C(=O)N/N=C(\C)c2ccc(O)cc2)nnn1-c1nonc1N	1.7	-0.2	-0.6	/	/	1.7
Cc1ccc(Nc2nc(N)nc(CCl)n2)cc1	6.5	0.8	0.1	15.3	i	0.1
Cc1ccc(C)c(OCc2cc(C(=O)N3CCOCC3)no2)c1	2.5	0.0	0.0	/	/	-0.2
N#C/C(C(=O)Nc1ccc(Cl)cc1)=C(/S)Nc1ccccc1	58.3*	-5.1	0.5	/	/	34.3
CCCCN1C2=C(C(=O)CCC2)C(c2ccc(Cl)c(Cl)c2)C2=C1c1ccccc1C2=O (centres undefined)	4.7	0.9	0.1	59.6*	i	3.6
COCCCNC(=O)c1oc(=O)c2ccccc2c1-c1ccc(C)cc1	-13.7	/	/	/	/	-8.4
CC(=C\c1ccccc1)/C=C1/SC(=S)N(CCC(=O)Nc2ccccn2)C1=O	/	-0.9	0.7*	/	i	/
O=C(Nc1nc2c(Br)cc(Br)cc2c(=O)s1)c1ccco1	77.5*	3.4	0.1	-7.7	i	35.2*
Cc1cc(C)c(S(=O)(=O)ON2C(=O)c3ccccc3C2=O)cc1C	38.9	0.7	0.3	/	i	36.4*
Oc1cccc2cc(Nc3ccccc3)cnc12	-0.6	/	/	68.9*	/	-4.6
O=C(Nc1ccc(S(=O)(=O)N2CCCCC2)cc1)C1CC(=O)N(Cc2ccccc2)C1 (centres undefined)	-1.6	-1.3	-0.1	-9.8	/	-0.3
CC(C)CCNc1nnnc2c1sc1nc(N3CCOCC3)c3c(c12)CC(C)(C)SC3	51.7*	0.0	0.0	45.5	i	57.2*
